# In PubChem BioAssay AID1159580 (chemical genetic matrix, 2015):
# About 2,000 (36%) of roughly 5,500 compounds were called active. Inconclusive results (about 18%) are left out. This is one part of the list. Values without a mark were called inactive. No stated cut-off is given here; in the data, active means normalized growth mostly below about 0.91 (no sharp cut-off); inconclusive means no clear call, values can overlap the other calls; inactive means mostly above about 0.92.
# Experiment: chemical genetic growth profiling, strain panel (AID 1159580);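 further: tested at 20 µM; growth read once vehicle control cultures reached saturation at 30 °C; 1 = growth at the plate median or of vehicle wells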
# Conditions: S. cerevisiae deletion strains, growth OD
# [1] = locus YAR019C, strain CDC15, stronger effect = lower value
# [2] = locus YBL105C, strain PKC1, stronger effect = lower value
# [3] = locus YBR135W, strain CKS1, stronger effect = lower value
# [4] = locus YBR136W, strain MEC1, stronger effect = lower value
# [5] = locus YBR160W, strain CDC28, stronger effect = lower value
# [6] = locus YDL017W, strain CDC7, stronger effect = lower value
# [7] = locus YDL028C, strain MPS1, stronger effect = lower value
# [8] = locus YDL101C, strain DUN1, stronger effect = lower value
# [9] = locus YDL108W, strain KIN28, stronger effect = lower value
# [10] = locus YDL132W, strain cdc53, stronger effect = lower value
# [11] = locus YDL214C, strain PRR2, stronger effect = lower value
# [12] = locus YDR052C, strain DBF4, stronger effect = lower value
# [13] = locus YDR054C, strain cdc34, stronger effect = lower value
# [14] = locus YDR226W, strain ADK1, stronger effect = lower value
# [15] = locus YDR477W, strain SNF1, stronger effect = lower value
# [16] = locus YER123W, strain YCK3, stronger effect = lower value
# [17] = locus YER133W, strain GLC7, stronger effect = lower value
# [18] = locus YFL009W, strain cdc4, stronger effect = lower value
# [19] = locus YFL029C, strain CAK1, stronger effect = lower value
# [20] = locus YFR003C, strain YPI1, stronger effect = lower value
# [21] = locus YFR019W, strain FAB1, stronger effect = lower value
# [22] = locus YFR028C, strain CDC14, stronger effect = lower value
# [23] = locus YGR040W, strain KSS1, stronger effect = lower value
# [24] = locus YGR052W, strain FMP48, stronger effect = lower value
# [25] = locus YGR092W, strain DBF2, stronger effect = lower value
# [26] = locus YHR030C, strain SLT2, stronger effect = lower value
# [27] = locus YHR079C, strain IRE1, stronger effect = lower value
# [28] = locus YHR082C, strain KSP1, stronger effect = lower value
# [29] = locus YHR205W, strain SCH9, stronger effect = lower value
# [30] = locus YIL147C, strain SLN1, stronger effect = lower value
# [31] = locus YJL095W, strain BCK1, stronger effect = lower value
# [32] = locus YJL128C, strain PBS2, stronger effect = lower value
# [33] = locus YJL157C, strain FAR1, stronger effect = lower value
# [34] = locus YJR016C, strain ILV3, stronger effect = lower value
# [35] = locus YJR066W, strain TOR1 (second series), stronger effect = lower value
# [36] = locus YJR066W, strain TOR1, stronger effect = lower value
# [37] = locus YKL048C, strain ELM1, stronger effect = lower value
# [38] = locus YKL067W, strain YNK1, stronger effect = lower value
# [39] = locus YKL101W, strain HSL1, stronger effect = lower value
# [40] = locus YKL193C, strain SDS22, stronger effect = lower value
# [41] = locus YKL203C, strain TOR2, stronger effect = lower value
# [42] = locus YLR113W, strain HOG1, stronger effect = lower value
# [43] = locus YLR133W, strain CKI1, stronger effect = lower value
# [44] = locus YLR403W, strain SFP1, stronger effect = lower value
# [45] = locus YML070W, strain DAK1, stronger effect = lower value
# [46] = locus YMR001C, strain CDC5, stronger effect = lower value
# [47] = locus YMR205C, strain PFK2 (second series), stronger effect = lower value
# [48] = locus YMR277W, strain FCP1, stronger effect = lower value
# [49] = locus YNL006W, strain LST8, stronger effect = lower value
# [50] = locus YNL020C, strain ARK1, stronger effect = lower value
# [51] = locus YNL161W, strain CBK1, stronger effect = lower value
# [52] = locus YNL183C, strain NPR1, stronger effect = lower value
# [53] = locus YNL207W, strain RIO2, stronger effect = lower value
# [54] = locus YNL222W, strain SSU72, stronger effect = lower value
# [55] = locus YNL307C, strain MCK1 (second series), stronger effect = lower value
# [56] = locus YOL078W, strain AVO1, stronger effect = lower value
# [57] = locus YOL136C, strain PFK27, stronger effect = lower value
# [58] = locus YOR061W, strain CKA2, stronger effect = lower value
# [59] = locus YOR119C, strain RIO1, stronger effect = lower value
# [60] = locus YOR231W, strain MKK1, stronger effect = lower value
# [61] = locus YOR329C, strain SCD5, stronger effect = lower value
# [62] = locus YPL031C, strain PHO85, stronger effect = lower value
# [63] = locus YPL153C, strain RAD53, stronger effect = lower value
# [64] = locus YPL204W, strain HRR25, stronger effect = lower value
# [65] = locus YPL209C, strain IPL1, stronger effect = lower value
# [66] = locus YPL256C, strain CLN2, stronger effect = lower value
# [67] = locus YPR025C, strain CCL1, stronger effect = lower value
# [68] = locus YPR106W, strain ISR1, stronger effect = lower value
# [69] = locus YPR111W, strain DBF20, stronger effect = lower value
# [70] = strain NNK1, stronger effect = lower value
# [71] = strain TSCII, stronger effect = lower value
# [72] = locus YAL013W, strain DEP1, stronger effect = lower value
# [73] = locus YBR229C, strain ROT2, stronger effect = lower value
# [74] = locus YDR150W, strain NUM1, stronger effect = lower value
# [75] = locus YEL061C, strain CIN8, stronger effect = lower value
# [76] = locus YGR078C, strain PAC10, stronger effect = lower value
# [77] = locus YHR087W, strain rtc3, stronger effect = lower value
# [78] = locus YJL187C, strain SWE1, stronger effect = lower value
# [79] = locus YJR043C, strain POL32, stronger effect = lower value
# [80] = locus YJR075W, strain HOC1, stronger effect = lower value
# [81] = locus YLR039C, strain RIC1, stronger effect = lower value
# [82] = locus YLR058C, strain SHM2 (second series), stronger effect = lower value
# [83] = locus YLR085C, strain ARP6, stronger effect = lower value
# [84] = locus YLR262C, strain YPT6, stronger effect = lower value
# [85] = locus YML094W, strain GIM5, stronger effect = lower value
# [86] = locus YMR219W, strain ESC1, stronger effect = lower value
# [87] = locus YMR263W, strain SAP30, stronger effect = lower value
# [88] = locus YNL153C, strain GIM3, stronger effect = lower value
# [89] = locus YNL298W, strain CLA4 (second series), stronger effect = lower value
# [90] = locus YNL322C, strain KRE1, stronger effect = lower value
# [91] = locus YNR030W, strain Alg12, stronger effect = lower value
# [92] = locus YPL055C, strain LGE1, stronger effect = lower value
# [93] = locus YPL241C, strain CIN2, stronger effect = lower value
# [94] = locus YPR135W, strain CTF4, stronger effect = lower value
compound,measurement,setting,value
CC1(C)OC(=O)C(=Cc2cccn2-c2ccc(OC(F)(F)F)cc2)C(=O)O1,normalized growth,[1],0.966
same,normalized growth,[2],0.995
same,normalized growth,[3],0.996
same,normalized growth,[4],0.987
same,normalized growth,[5],0.985
same,normalized growth,[6],0.999
same,normalized growth,[7],0.972
same,normalized growth,[8],0.979
same,normalized growth,[9],0.989
same,normalized growth,[10],0.99
same,normalized growth,[11],0.899
same,normalized growth,[12],0.989
same,normalized growth,[13],0.972
same,normalized growth,[14],0.963
same,normalized growth,[15],0.898
same,normalized growth,[16],0.884
same,normalized growth,[17],0.944
same,normalized growth,[18],0.96
same,normalized growth,[19],0.967
same,normalized growth,[20],0.993
same,normalized growth,[21],0.942
same,normalized growth,[22],0.964
same,normalized growth,[23],0.91
same,normalized growth,[24],0.921
same,normalized growth,[25],0.881
same,normalized growth,[26],0.673 (active)
same,normalized growth,[27],0.875
same,normalized growth,[28],0.861
same,normalized growth,[29],0.801
same,normalized growth,[30],0.976
same,normalized growth,[31],0.832
same,normalized growth,[32],0.918
same,normalized growth,[33],0.948
same,normalized growth,[34],0.979
same,normalized growth,[35],0.987
same,normalized growth,[36],0.829
same,normalized growth,[37],0.931
same,normalized growth,[38],0.915
same,normalized growth,[39],0.89
same,normalized growth,[40],0.973
same,normalized growth,[41],0.989
same,normalized growth,[42],0.768 (active)
same,normalized growth,[43],0.923
same,normalized growth,[44],0.92
same,normalized growth,[45],0.909
same,normalized growth,[46],0.97
same,normalized growth,[47],0.93
same,normalized growth,[48],0.954
same,normalized growth,[49],0.975
same,normalized growth,[50],0.922
same,normalized growth,[51],0.982
same,normalized growth,[52],0.894
same,normalized growth,[53],0.986
same,normalized growth,[54],0.98
same,normalized growth,[55],0.887
same,normalized growth,[56],0.973
same,normalized growth,[57],0.908
same,normalized growth,[58],0.916
same,normalized growth,[59],0.936
same,normalized growth,[60],0.827
same,normalized growth,[61],0.986
same,normalized growth,[62],0.914
same,normalized growth,[63],0.916
same,normalized growth,[64],0.923
same,normalized growth,[65],0.991
same,normalized growth,[66],0.782 (active)
same,normalized growth,[67],1
same,normalized growth,[68],0.967
same,normalized growth,[69],0.939
same,normalized growth,[70],0.976
same,normalized growth,[71],0.968
N#C/C(=C\c1cccn1-c1ccc(OC(F)(F)F)cc1)S(=O)(=O)c1ccccc1,normalized growth,[72],1.05
same,normalized growth,[73],1
same,normalized growth,[8],0.982
same,normalized growth,[74],1.03
same,normalized growth,[75],1.02
same,normalized growth,[76],1.02
same,normalized growth,[26],1.04
same,normalized growth,[77],1.02
same,normalized growth,[78],1.01
same,normalized growth,[79],0.986
same,normalized growth,[80],0.988
same,normalized growth,[81],1
same,normalized growth,[82],0.995
same,normalized growth,[83],1.23 [resistant] (active)
same,normalized growth,[84],0.976
same,normalized growth,[85],1.07
same,normalized growth,[86],1.01
same,normalized growth,[87],1
same,normalized growth,[88],1.03
same,normalized growth,[89],1.03
same,normalized growth,[90],1
same,normalized growth,[91],1.05
same,normalized growth,[92],1.14
same,normalized growth,[93],1.09
same,normalized growth,[94],1.38 [resistant] (active)
CC1(C)OC(=O)C(=Cc2cccn2-c2ccc(C(F)(F)F)cc2)C(=O)O1,normalized growth,[1],1.01
same,normalized growth,[2],1.03
same,normalized growth,[3],1.04
same,normalized growth,[4],1.03
same,normalized growth,[5],1.02
same,normalized growth,[6],1.04
same,normalized growth,[7],1.01
same,normalized growth,[8],1
same,normalized growth,[9],1.02
same,normalized growth,[10],1.03
same,normalized growth,[11],0.913
same,normalized growth,[12],1.01
same,normalized growth,[13],1.02
same,normalized growth,[14],1.03
same,normalized growth,[15],0.908
same,normalized growth,[16],0.896
same,normalized growth,[17],0.963
same,normalized growth,[18],1.02
same,normalized growth,[19],0.998
same,normalized growth,[20],1.03
same,normalized growth,[21],0.941
same,normalized growth,[22],0.999
same,normalized growth,[23],0.921
same,normalized growth,[24],0.954
same,normalized growth,[25],0.921
same,normalized growth,[26],0.686 (active)
same,normalized growth,[27],0.86
same,normalized growth,[28],0.901
same,normalized growth,[29],0.775
same,normalized growth,[30],1.02
same,normalized growth,[31],0.844
same,normalized growth,[32],0.931
same,normalized growth,[33],0.946
same,normalized growth,[34],1.01
same,normalized growth,[35],0.958
same,normalized growth,[36],0.844
same,normalized growth,[37],0.88
same,normalized growth,[38],0.912
same,normalized growth,[39],0.885
same,normalized growth,[40],1.02
same,normalized growth,[41],1.01
same,normalized growth,[42],0.711 (active)
same,normalized growth,[43],0.916
same,normalized growth,[44],0.898
same,normalized growth,[45],0.912
same,normalized growth,[46],1
same,normalized growth,[47],0.93
same,normalized growth,[48],1
same,normalized growth,[49],1
same,normalized growth,[50],0.914
same,normalized growth,[51],1.03
same,normalized growth,[52],0.917
same,normalized growth,[53],1.03
same,normalized growth,[54],1.02
same,normalized growth,[55],0.859
same,normalized growth,[56],1.01
same,normalized growth,[57],0.884
same,normalized growth,[58],0.818
same,normalized growth,[59],0.944
same,normalized growth,[60],0.83
same,normalized growth,[61],1.03
same,normalized growth,[62],0.917
same,normalized growth,[63],0.901
same,normalized growth,[64],0.905
same,normalized growth,[65],1.03
same,normalized growth,[66],0.777 (active)
same,normalized growth,[67],1.03
same,normalized growth,[68],0.99
same,normalized growth,[69],0.964
same,normalized growth,[70],0.988
same,normalized growth,[71],0.991
N#C/C(=C\c1ccc(Oc2ccccc2)nc1)S(=O)(=O)c1ccccc1,normalized growth,[72],0.996
same,normalized growth,[73],1
same,normalized growth,"locus YCL061C, strain MRC1, stronger effect = lower value",0.976
same,normalized growth,[8],1
same,normalized growth,[74],0.984
same,normalized growth,[75],1.01
same,normalized growth,[76],1
same,normalized growth,[26],0.978
same,normalized growth,[77],1
same,normalized growth,[78],0.993
same,normalized growth,[79],0.981
same,normalized growth,[80],0.99
same,normalized growth,"locus YKL190W, strain CNB1, stronger effect = lower value",1
same,normalized growth,[81],0.95
same,normalized growth,[82],1.01
same,normalized growth,[83],0.998
same,normalized growth,[84],1.02
same,normalized growth,[85],1.02
same,normalized growth,[86],1
same,normalized growth,[87],0.956
same,normalized growth,"locus YMR307W, strain GAS1, stronger effect = lower value",0.884
same,normalized growth,[88],0.993
same,normalized growth,[89],0.939
same,normalized growth,[90],1
same,normalized growth,[91],0.997
same,normalized growth,"locus YOL006C, strain TOP1, stronger effect = lower value",0.922
same,normalized growth,[92],0.988
same,normalized growth,[93],0.996
same,normalized growth,[94],0.955
